Source: PubChem BioAssay (Tox21)
Records with an inconclusive call do not appear. Calls of active or inactive are those of the source. Unless noted, calls follow the shape of the dose curve; as a rule, active = well fitted curve in the direction sought with a large enough effect in the repeat runs; inconclusive = weak or mixed curves; inactive = no such curve, though single readings can be large; an effect the other way counts as inactive or inconclusive.

How the values were obtained:
[1] = qHTS assay for small molecules that induce genotoxicity in human embryonic kidney cells expressing luciferase-tagged ATAD5 (AID 651632); also: nearly all actives have a fitted effect of over 15% in size
Outline: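 Cells were seeded at 2,000 per well, dosed with compound, and incubated 16 hr at 37C in 5% CO2. Luciferase activity was then quantified after a 30 min room-temperature incubation with Amplite.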

[2] = qHTS assay for small molecule agonists of the p53 signaling pathway - cell viability (AID 651633; calls by dose curve;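 also: p53RE-bla HCT reporter cells with a stable beta-lactamase p53 reporter; series mostly up to about 83 µM; nearly all actives have a fitted effect of over 30% in size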)
Outline: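 Viability counter-read: CellTiter-Glo luminescence (30 min, room temperature) in the same p53RE-bla plates. These plates had been exposed to compounds for 16 h at 37 C.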

[3] = qHTS assay for small molecules that induce genotoxicity in human embryonic kidney cells expressing luciferase-tagged ATAD5 - cell viability (AID 651634; calls by dose curve; also: nearly all actives have a fitted effect of over 25% in size)
Outline: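 Cells (HEK293T, luciferase-tagged ATAD5) are seeded at 2,000 per well, dosed with compound or DMSO vehicle, and incubated 15.5 hr at 37C and 5% CO2. CellTiter-Fluor is added for 30 min before fluorescence is measured.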

[4] = qHTS assay for small molecule disruptors of the mitochondrial membrane potential - cell viability (AID 720634; calls by dose curve;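 also: human HepG2 liver cancer cells; series mostly up to about 83 µM; nearly all actives have a fitted effect of over 20% in size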)
Outline: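 Cytotoxicity was measured by ATP quantitation in HepG2 wells that had first been treated with compound for 1 hr and stained with m-MPI dye; CellTiter-Glo incubation was 30 min at room temperature.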

[5] = qHTS assay to test for compound auto fluorescence at 535 nm (green) in HepG2 cells (AID 720675)
[6] = qHTS assay to test for compound auto fluorescence at 460 nm (blue) in HEK293 cells (AID 720678)
Outline: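 Blue read-out at excitation 405 nm and emission 460 nm follows overnight compound exposure of HEK293 cells at 37C in 5% CO2. Activity is given as auto fluorescence equivalency to triamterene.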

[7] = qHTS assay to test for compound auto fluorescence at 590 nm (red) in HEK293 cells (AID 720679)
Outline: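 Red channel, Ex/Em 540/590nm; signal expressed as equivalency to Rose Bengal sodium. HEK293, 2,000 cells/well, 10% dialyzed FBS; 23 nL compound pinned after 4-5 hr attachment; overnight 37C/5% CO2 before reading.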

[8] = qHTS assay to test for compound auto fluorescence at 590 nm (red) in HepG2 cells (AID 720674)
Outline: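 We screened compounds on adherent HepG2 cells, incubating them for an hour at 37 C in 5% CO2 before reading emission at 590 nm under 540 nm excitation; values reflect equivalence to Rose Bengal sodium fluorescence.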

[9] = qHTS assay for small molecule disruptors of the mitochondrial membrane potential (AID 720635)
Outline: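 Mitochondrial membrane potential tracked with Mito-MPS dye, red aggregates (ex 540/em 590 nm) against green monomers (ex 490/em 535 nm). Compound treatment 1 hr at 37C, dye 30 min in HepG2.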

Measured: Potency

Clc1ccccn1
not listed: [8] | [9]
inactive: all other assays above

O=S(=O)(O)c1ccccc1
not listed: [1] | [9]
inactive: all other assays above

C[C@]12CCC(=O)C=C1CC[C@@H]1[C@@H]2[C@@H](O)C[C@@]2(C)[C@H]1CC[C@]2(O)C(=O)CO
inactive: [1] | [3] | [5] | [6] | [7]

CC(=O)OCCOC(C)=O
not listed: [4] | [8] | [9]
inactive: all other assays above

c1ccc(Oc2ccccc2)cc1
not listed: [8] | [9]
inactive: all other assays above

CCCCCCCCCCCCCCCCO
not listed: [5] | [9]
inactive: all other assays above

CCCCCCCCCCCC(=O)OC
not listed: [8] | [9]
inactive: all other assays above

CC(=O)OC1CC(C)OC(C)O1 (centres undefined)
not listed: [2] | [8]
inactive: all other assays above

CCOCC(=O)O
not listed: [9]
inactive: all other assays above

NCCCCCCN
not listed: [9]
inactive: all other assays above

C=CC(C)CCCC(C)(C)O (centres undefined)
not listed: [8] | [9]
inactive: all other assays above

COc1ccc(N)c(C)c1
not listed: [5] | [9]
inactive: all other assays above

CC(=O)OCc1ccco1
inactive: [1] | [3] | [4] | [6] | [7]

CCCCCCCCCCO
not listed: [5] | [9]
inactive: all other assays above

CC(O)CC(C)(C)O (centres undefined)
not listed: [5] | [9]
inactive: all other assays above

CC(C)CC(C)O (centres undefined)
not listed: [2] | [5] | [9]
inactive: all other assays above

CCCCOC(=O)c1ccc(N)cc1
not listed: [1] | [8]
inactive: all other assays above

Nc1ccc(Cl)c(N)c1
not listed: [5] | [9]
inactive: all other assays above

C=C(C)CNCC
not listed: [4] | [9]
inactive: all other assays above

CCCCCCC=O
not listed: [5] | [8] | [9]
inactive: all other assays above

OC1C(O)C(O)C(O)C(O)C1O (centres undefined)
not listed: [9]
inactive: all other assays above

CC(C)(C#N)c1cc(Cn2cncn2)cc(C(C)(C)C#N)c1
not listed: [5] | [9]
inactive: all other assays above

N#Cc1ccccc1
not listed: [1]
inactive: all other assays above

C=CC(=O)OCCC(=O)O
not listed: [9]
inactive: all other assays above

CCCCCCCC=O
not listed: [5] | [9]
inactive: all other assays above

COc1ccc(CCC(C)=O)cc1
not listed: [5] | [8] | [9]
inactive: all other assays above

CCO[Si](CCC#N)(OCC)OCC
not listed: [9]
inactive: all other assays above

CC1(C)CC(N)CC(C)(CN)C1 (centres undefined)
not listed: [9]
inactive: all other assays above

O=[N+]([O-])c1ccc2nc[nH]c2c1
not listed: [2] | [5] | [9]
inactive: all other assays above

N[C@H](Cc1c[nH]c2ccccc12)C(=O)O
not listed: [1] | [9]
inactive: all other assays above

CC(CCO)CC(C)(C)C (centres undefined)
not listed: [9]
inactive: all other assays above

CN(C)CCOC(=O)COc1ccc(Cl)cc1
not listed: [9]
inactive: all other assays above
